# Data: PubChem BioAssay (NCATS)
# Values joined by “and” are separate entries in the source; they are usually repeats but may differ in a detail not shown here. Equal values may be shown once. Records with an inconclusive call do not appear. Active and inactive are the calls of the source. The call rests on the fitted dose curve; in most records, active means well fitted curve in either direction with a large enough effect (not every such curve was filed as active); inconclusive means small, poorly fitted or top-dose-only effect, or another doubt; inactive means flat fitted curve, though single readings scatter.
# Assay: NFAT Signaling Pathway (AID 444);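 further: carbachol stimulus at about its EC50 of 1 µM final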
# Conditions: Jurkat NFAT-bla M1, carbachol, beta-lactamase ratio, 5 h; at 17.2 µM (top of the series) unless noted
# Procedure, shortened: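 Jurkat cells with NFAT-driven β-lactamase reporter and co-expressed M1 receptor, stimulated with carbachol (final 1 uM, ~EC50), compound titration, 5 h at 37 °C. CCF4 loaded 1 h at RT; 460/530 nm ratio gave %activity and AC50.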
# On the % scale 0 is the no-effect control and ±100 the full control effect.
row,Structure (SMILES),"activity change, negative = inhibition"
1,Nc1[nH]c(=O)ncc1F,0.663% (inactive)
2,O=C(O)c1cn(C2CC2)c2cc(N3CCNCC3)c(F)cc2c1=O,6.31% (inactive)
3,CCn1cc(C(=O)O)c(=O)c2cc(F)c(N3CCNCC3)cc21,1.51% (inactive) and 17.3% (inactive)
4,O=C(O)c1cccnc1,-4.12% (inactive)
5,COc1cc2ncnc(Nc3cccc(Cl)c3)c2cc1OC,3.52% [at 38 µM] (inactive)
6,CC(C)(Sc1cc(C(C)(C)C)c(O)c(C(C)(C)C)c1)Sc1cc(C(C)(C)C)c(O)c(C(C)(C)C)c1,10.7% (inactive)
7,CCN(CC)CC#CCOC(=O)C(O)(c1ccccc1)C1CCCCC1 (stereo not given),-93% (active)
8,CC1=CC(=O)c2ccccc2C1=O,-115% (active)
9,CCC(=O)O[C@]1(C(=O)CCl)[C@@H](C)C[C@H]2[C@@H]3CCC4=CC(=O)C=C[C@]4(C)[C@@]3(F)[C@@H](O)C[C@@]21C,-24.5% (inactive)
10,O=S(=O)(c1cccc2cnccc12)N1CCCNCC1,-20.4% (inactive)
11,Cn1c(=O)c2c(ncn2CC(O)CO)n(C)c1=O (stereo not given),10.5% (inactive)
12,N[C@@H](C(=O)N[C@@H]1C(=O)N2C(C(=O)O)=C(Cl)CS[C@H]12)c1ccccc1,7.31% (inactive)
13,COc1ccccc1OCC(O)COC(N)=O (stereo not given),-29.9% (inactive)

# Assay: Stat Signaling Pathway (AID 446);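 further: ME-180 cervical cancer cells given 40 pM IL-6 alongside compound; SIE-controlled beta-lactamase reporter measured as 460/530 nm FRET emission ratio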
# Conditions: ME-180 SIE beta-lactamase reporter, IL-6 stimulated, 5 h; at 17.2 µM (top of the series) unless noted
# Procedure, shortened: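 ME-180 cells carrying a SIE-driven beta-lactamase reporter are stimulated with 40 pM IL-6 for 5 h at 37C in the presence of compound. The 460/530 nm FRET substrate ratio is read after 2.5 h at RT. Data are normalised to 300 pM IL-6 and to 125 nM JAK inhibitor controls.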
row,Structure (SMILES),"activity, negative = inhibition"
1,Nc1[nH]c(=O)ncc1F,-4.22% (inactive)
2,C1CCC(C(CC2CCCCN2)C2CCCCC2)CC1 (stereo not given),5.25% (inactive)
3,O=C(O)c1cn(C2CC2)c2cc(N3CCNCC3)c(F)cc2c1=O,11.7% (inactive)
4,COc1cc([C@@H]2c3cc4c(cc3[C@H](O)[C@H]3COC(=O)[C@H]23)OCO4)cc(OC)c1OC,6.38% (inactive)
5,CCn1cc(C(=O)O)c(=O)c2cc(F)c(N3CCNCC3)cc21,1.48% (inactive) and 7% (inactive)
6,O=C(O)c1cccnc1,3.94% (inactive)
7,NS(=O)(=O)c1cc2c(cc1Cl)NC(C(Cl)Cl)NS2(=O)=O (stereo not given),2.72% (inactive)
8,CC(C)(Sc1cc(C(C)(C)C)c(O)c(C(C)(C)C)c1)Sc1cc(C(C)(C)C)c(O)c(C(C)(C)C)c1,5.26% (inactive)
9,CCN(CC)CC#CCOC(=O)C(O)(c1ccccc1)C1CCCCC1 (stereo not given),0.633% (inactive)
10,CCC(=O)O[C@]1(C(=O)CCl)[C@@H](C)C[C@H]2[C@@H]3CCC4=CC(=O)C=C[C@]4(C)[C@@]3(F)[C@@H](O)C[C@@]21C,-5.77% (inactive)
11,Clc1ccccc1CN1CCc2sccc2C1,1.54% (inactive) and 0.607% (inactive)
12,Cn1c(=O)c2c(ncn2CC(O)CO)n(C)c1=O (stereo not given),1.2% (inactive)
13,Nc1nc(F)nc2c1ncn2[C@@H]1O[C@H](CO)[C@@H](O)[C@@H]1O,7.84% (inactive)
14,N[C@@H](C(=O)N[C@@H]1C(=O)N2C(C(=O)O)=C(Cl)CS[C@H]12)c1ccccc1,1.22% (inactive)
15,N=C(N)c1ccc(OCCCCCOc2ccc(C(=N)N)cc2)cc1,15.4% (inactive)
16,Cc1ccc(S(=O)(=O)N[C@@H](Cc2ccccc2)C(=O)CCl)cc1,-65.8% [at 38 µM] (active)
17,COc1ccccc1OCC(O)COC(N)=O (stereo not given),6.13% (inactive)
